Measured values as given in PubChem BioAssay (NCATS).
Values joined by “and” are separate entries in the source; they are usually repeats but may differ in a detail not shown here. Equal entries are not always repeated. Results filed as inconclusive are left out. Active and inactive are the calls of the source. Unless noted, calls come from the whole dose curve; as a rule, active = well fitted curve in the direction sought with a large enough effect; inconclusive = small, poorly fitted or top-dose-only effect, or another doubt; inactive = no such curve, though single readings can be large; an effect the other way counts as inactive or inconclusive.

Tests used:
[1] = target: Glucocorticoid receptor (Homo sapiens) (UniProt P04150); test: GR-GFP Redistribution (AID 450;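 active = compounds whose dose series gives a full or clear partial fitted curve of increased nuclear translocation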; note: potency is the fitted concentration of half-maximal effect); settings: U2OS GR-GFP nuclear translocation, laser cytometry, 2 h
Glucocorticoid receptor (Homo sapiens), sequence (P04150 whole entry, looked up, the tested form may be a part): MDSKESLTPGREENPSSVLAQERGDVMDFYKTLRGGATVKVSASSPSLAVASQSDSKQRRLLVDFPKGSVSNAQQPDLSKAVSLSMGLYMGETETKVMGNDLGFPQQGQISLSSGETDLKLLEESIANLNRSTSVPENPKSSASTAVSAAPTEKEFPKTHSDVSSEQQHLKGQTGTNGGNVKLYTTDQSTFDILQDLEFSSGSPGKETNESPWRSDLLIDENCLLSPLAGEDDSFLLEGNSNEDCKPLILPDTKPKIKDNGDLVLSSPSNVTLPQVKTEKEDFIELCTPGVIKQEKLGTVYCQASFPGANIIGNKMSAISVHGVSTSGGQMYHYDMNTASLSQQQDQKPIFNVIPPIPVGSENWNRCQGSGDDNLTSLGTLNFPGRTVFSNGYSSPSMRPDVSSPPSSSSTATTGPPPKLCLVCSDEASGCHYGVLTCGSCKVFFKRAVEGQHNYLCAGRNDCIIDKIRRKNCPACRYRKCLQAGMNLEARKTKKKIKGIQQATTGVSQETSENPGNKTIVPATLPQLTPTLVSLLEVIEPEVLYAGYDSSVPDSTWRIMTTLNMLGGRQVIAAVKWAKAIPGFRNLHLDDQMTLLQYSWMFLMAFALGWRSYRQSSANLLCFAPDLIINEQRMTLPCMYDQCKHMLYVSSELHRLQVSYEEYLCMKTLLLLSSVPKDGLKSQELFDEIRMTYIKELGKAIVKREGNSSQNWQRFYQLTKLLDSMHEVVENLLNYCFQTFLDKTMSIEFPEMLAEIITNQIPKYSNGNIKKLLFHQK

[2] = target: Glucocorticoid receptor (Homo sapiens) (UniProt P04150); test: GR-EFC Redistribution (AID 451; calls by dose curve; note: potency is the fitted concentration of half-maximal effect); settings: CHO-K1 GR-EFC translocation, beta-gal luminescence, 2 h
In short: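 Translocation of GR-ED fusion to nuclear EA restores b-gal, read by luminescence after 1 h room-temperature detection. Engineered CHO-K1 biosensor cells, 1,000/well, exposed 2 h at 37 C to titrations up to 46 uM final.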

[3] = target: Mitogen-activated protein kinase 10 (Mus musculus) (UniProt Q61831); test: JNK3 AlphaScreen Assay (AID 530; active = well fitted curve in either direction with a large enough effect, not every such curve was filed as active;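 note: kinase came from lysate of stimulated human HepG2 cells; signal reports phosphorylation of biotinylated GST-cJun 1-79 at Ser73 with 10 µM ATP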); settings: JNK3 lysate, c-Jun phosphorylation; series mostly up to 25.6 µM
In short: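 Room-temperature AlphaScreen kinase assay; pre-activated HepG2 lysate as JNK3 source, biotin-GST-cJun(1-79) substrate, 10 uM ATP, compound 15 min preincubation.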

[4] = target: 3',5'-cyclic-AMP phosphodiesterase 4B (Homo sapiens) (UniProt Q07343); test: qHTS Assay for Inhibitors of PDE-IV (AID 607; active = well fitted activation curve with a large enough effect in the main read-out, with a control signal flat, not every such curve was filed as active); settings: HEK293 ACTOne CNG channel cells, membrane potential fluorescence; series mostly up to 22.9 µM
3',5'-cyclic-AMP phosphodiesterase 4B (Homo sapiens), sequence (Q07343 whole entry, looked up): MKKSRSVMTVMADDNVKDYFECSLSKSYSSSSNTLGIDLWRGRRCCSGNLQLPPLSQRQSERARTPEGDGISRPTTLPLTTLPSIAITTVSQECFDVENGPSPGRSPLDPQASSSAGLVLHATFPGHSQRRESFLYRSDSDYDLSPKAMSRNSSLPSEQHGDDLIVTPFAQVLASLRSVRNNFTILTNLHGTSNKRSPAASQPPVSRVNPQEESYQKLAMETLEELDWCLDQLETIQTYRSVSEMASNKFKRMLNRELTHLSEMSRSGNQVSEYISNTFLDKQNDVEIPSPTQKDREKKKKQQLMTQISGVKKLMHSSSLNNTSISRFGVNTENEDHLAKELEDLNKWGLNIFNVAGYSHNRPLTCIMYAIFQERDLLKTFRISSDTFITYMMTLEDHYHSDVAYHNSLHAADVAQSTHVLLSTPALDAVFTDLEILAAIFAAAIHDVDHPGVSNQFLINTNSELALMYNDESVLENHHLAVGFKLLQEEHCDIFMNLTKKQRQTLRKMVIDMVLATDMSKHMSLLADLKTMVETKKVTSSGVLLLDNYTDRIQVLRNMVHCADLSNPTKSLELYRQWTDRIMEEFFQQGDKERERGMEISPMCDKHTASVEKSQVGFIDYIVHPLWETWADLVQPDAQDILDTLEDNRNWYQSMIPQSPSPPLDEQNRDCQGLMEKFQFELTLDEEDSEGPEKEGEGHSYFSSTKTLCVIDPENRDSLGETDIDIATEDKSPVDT
In short: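 Cell-based read-out of cAMP via a modified cyclic nucleotide-gated channel and membrane potential dye (535/590 nm) in HEK293 cells expressing PDE4 endogenously. Compounds tested up to 22.9 uM final; 100 uM RO 20-1724 reference.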

[5] = Cell Viability - N2a (AID 540); settings: N2a mouse neuroblastoma cell viability; series mostly up to 92.2 µM;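 note: cells exposed to compound for 40 h at 37 °C; nearly all actives have a fitted effect of over 45% in size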
In short: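 First, 1500 N2a cells per well incubate 5 hr at 37 °C; next, compounds are added and incubated 40 hr at 37 °C; finally CellTiter-Glo is added and luminescence read after 20 min, with AC50 derived by Hill modeling.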

[6] = Cell Viability - NIH 3T3 (AID 541); settings: NIH 3T3 cell viability, qHTS; series mostly up to 92.2 µM;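 note: cells exposed to compound for 40 hours; nearly all actives have a fitted effect of over 25% in size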
In short: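 AC50 values reflect concentration-dependent loss of intracellular ATP in NIH 3T3 cells after 40 hr treatment in complete culture medium, quantified by luciferase-based luminescence.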

[7] = Cell Viability - HUV-EC-C (AID 542); settings: HUV-EC-C endothelial cell viability, qHTS; series mostly up to 92.2 µM;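 note: cells exposed to compound for 40 hours; nearly all actives have a fitted effect of over 35% in size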
In short: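 Decrease in cellular ATP, quantified by luciferase luminescence, reflects toxicity in normal human vascular endothelial HUV-EC-C cells given compound for 40 hr in complete culture medium. Values are AC50s from concentration-response curves.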

[8] = Cell Viability - H-4-II-E (AID 543); settings: H-4-II-E rat hepatoma viability; series mostly up to 92.2 µM;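 note: cells exposed to compound for 40 hours; nearly all actives have a fitted effect of over 35% in size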
In short: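 Here, cytotoxicity is measured in the rat hepatoma line H-4-II-E as loss of intracellular ATP after 40 hr compound treatment, detected by luciferase luminescence.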

[9] = Cell Viability - Renal Proximal Tubule (AID 545); settings: renal proximal tubule cells viability, primary cells of rat origin; series mostly up to 91.7 µM;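 note: cells exposed to compound for 40 hours; nearly all actives have a fitted effect of over 40% in size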
In short: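 Primary rat renal proximal tubule cells (1000/well) were treated with compounds for 40 hr at 37 °C in complete medium. Intracellular ATP was measured by CellTiter-Glo luminescence, and AC50 values came from Hill-equation fits of concentration-response data.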

[10] = Cell Viability - Mesenchymal (AID 546); settings: mesenchymal cells viability, qHTS; series mostly up to 91.7 µM;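 note: cells exposed to compound for 40 hours before reading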
In short: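 AC50 values reflect the drop in intracellular ATP in a human kidney mesenchymal line derived from normal glomeruli. Treatment lasts 40 hr at 37 °C in complete medium, and the signal comes from CellTiter-Glo luminescence.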

[11] = Cellular Toxicity (caspase-3) HepG2 (AID 654); settings: HepG2 caspase-3 activation, luminescence, 0% = DMSO only, 100% = tamoxifen; series mostly up to 92.2 µM;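 note: cells exposed to compound for 16 hours before reading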
In short: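 qHTS, HepG2, 1500 cells/well, complete medium; cpd 16 h 37 °C; Caspase-Glo 3/7, 20 min RT; lum. Norm: DMSO vs 100 uM tamoxifen; AC50 Hill fit.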

[12] = Cellular Toxicity (caspase-3) Jurkat (AID 655); settings: Jurkat caspase-3 activation, luminescence, DMSO = 0%, tamoxifen = 100%; series mostly up to 92.2 µM;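 note: cells exposed to compound for 16 h at 37 °C before reading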
In short: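 Jurkat cells (5000/well) in complete medium were treated with compounds for 16 hr at 37 °C, then Caspase-Glo 3/7 luminescence was read after 20 min at room temperature. Data normalized to DMSO (basal) and 100 uM tamoxifen (100%); AC50 from Hill fit.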

[13] = Cellular Toxicity (caspase-3) HUV-EC-C (AID 656); settings: HUV-EC-C cells, caspase-3 activation (apoptosis), vehicle = 0, 100 µM tamoxifen = 100%; series mostly up to 92.2 µM
In short: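 HUV-EC-C endothelial cells, 1000/well, were pre-incubated 5 hr at 37°C, then exposed to compounds for 16 hr at 37°C. Caspase-Glo 3/7 luminescence was read after 20 min at room temperature. AC50 came from Hill fits, normalized to DMSO and 100 uM tamoxifen.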

[14] = Cellular Toxicity (caspase-3) SHSY5Y (AID 657); settings: SH-SY5Y caspase-3 activation, DMSO zero, 10 µM staurosporine = 100%; series mostly up to 91.7 µM
In short: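 SH-SY5Y human neuroblastoma cells (1500/well) were treated with compounds for 16 h at 37 °C, then Caspase-Glo 3/7 luminescence was read after 1 h at room temperature. Data normalized to DMSO and 10 uM staurosporine; AC50 from Hill fits.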

[15] = Cellular Toxicity (caspase-3) BJ (AID 658); settings: BJ fibroblasts, luminescence, normalized: DMSO 0%, staurosporine 100%; series mostly up to 91.7 µM
In short: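 Readout: Caspase-Glo 3/7 luminescence increase in BJ cells after 16 hr treatment at 37 °C. Staurosporine and tamoxifen served as positive controls; AC50 values came from Hill modelling of data normalized to DMSO and 10 uM staurosporine.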

[16] = Cellular Toxicity (caspase-3) MRC-5 (AID 659); settings: MRC-5 cells, luminescence, normalized: DMSO 0%, 10 µM staurosporine 100%; series mostly up to 91.7 µM
In short: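 Concentration-dependent caspase 3/7 activation is measured in human normal lung fibroblasts (MRC-5) following 16-hour treatment. AC50 values come from standard Hill-equation modeling of luminescence normalized to DMSO and 10 uM staurosporine.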

[17] = Cellular Toxicity (caspase-3) Mesangial (AID 660); settings: mesangial cells, normalized: DMSO 0%, 100 µM tamoxifen 100%; series mostly up to 91.7 µM;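 note: combined caspase 3 and 7 activity read by Caspase-Glo luminescence; cells exposed to compound for 16 h before the caspase read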
In short: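 Concentration-response qHTS: compound-induced rise in caspase 3/7 luminescence in human mesangial cells after 16 h, normalized to DMSO and 100 uM tamoxifen controls.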

[18] = Cellular Toxicity (caspase-3) SK-N-SH (AID 661); settings: SK-N-SH caspase-3 activation, qHTS, DMSO as zero, staurosporine as full; series mostly up to 91.7 µM
In short: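 Caspase 3/7 activation is measured as a luminescence increase from aminoluciferin released by substrate cleavage in SK-N-SH cells after 16 hr compound treatment; values are AC50 from concentration-response curves.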

[19] = Cellular Toxicity (caspase-3) H-4-II-E (AID 663); settings: H-4-II-E rat hepatoma, scaled: DMSO 0%, 100 µM tamoxifen 100%; series mostly up to 92.2 µM;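 note: cells exposed to compound for 16 hr before readout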
In short: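 Apoptosis induction is scored as increased luminescence from caspase 3/7 substrate cleavage in rat hepatoma H-4-II-E cells exposed to compound for 16 hr. Activity is scaled between DMSO and 100 uM tamoxifen.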

[20] = Cellular Toxicity (caspase-3) Hek293 (AID 664); settings: HEK293 caspase-3 activation, DMSO = 0%, 100 µM tamoxifen = 100%; series mostly up to 92.2 µM;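 note: cells exposed to compound for 16 h at 37 °C before readout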
In short: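 Activation of caspase-3/7 is measured as increased luminescence from cleaved peptide-aminoluciferin substrate in HEK293 cells treated 16 hours at 37 °C. AC50 values come from Hill-equation fits of concentration-response data.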

Measured: Potency

CCc1cccc(CC)c1NC(=O)CN(CC(=O)O)CC(=O)O
inactive: [1] > 20.6 µM | [2] > 20.6 µM | [3] | [4]

CCOC(=O)[C@H](CCc1ccccc1)N[C@@H](C)C(=O)N1CCC[C@H]1C(=O)O
inactive: [1] > 20.6 µM | [2] > 20.6 µM | [3] | [4]

Cc1cc(=O)[nH]c(=S)[nH]1
not listed: [1] | [2] | [4]
inactive: all other assays above

O=S1(=O)OC(c2ccc(O)cc2)(c2ccc(O)cc2)c2ccccc21
inactive: [3] | [4]

CC(=O)OCC(COC(C)=O)OC(C)=O
not listed: [1] | [2] | [4]
inactive: all other assays above

Cn1c(=O)c2c(ncn2CCO)n(C)c1=O
inactive: [3] | [4]

CCCCCCCC(=O)OCC(COC(=O)CCCCCCC)OC(=O)CCCCCCC
not listed: [1] | [2] | [4]
inactive: all other assays above

CC(=O)N[C@@H](CC(C)C)C(=O)O
inactive: [3] | [4]

CCS(=O)(=O)CCn1c([N+](=O)[O-])cnc1C
inactive: [3] | [4]

CC(=O)Nc1ccc(C(=O)O)cc1
not listed: [1] | [2] | [4]
inactive: all other assays above

O=C(c1ccccc1)C(O)c1ccccc1 (configuration not stated)
not listed: [1] | [2] | [4]
inactive: all other assays above

C[N+](C)(C)CC[N+]1(C)Cc2c(Cl)c(Cl)c(Cl)c(Cl)c2C1
inactive: [1] > 46 µM | [2] > 46 µM | [3] | [4]

C=CCNC(N)=S
not listed: [1] | [2] | [4]
inactive: all other assays above

NCc1ccc(S(N)(=O)=O)cc1
inactive: [3] | [4]

O=C(O)COC(=O)Cc1ccccc1Nc1c(Cl)cccc1Cl
inactive: [3]

O=C(Cn1ccnc1[N+](=O)[O-])NCCO
inactive: [3] | [4]

CN1C(C)(C)CCCC1(C)C
inactive: [1] > 46 µM and > 20.6 µM | [2] > 46 µM and > 20.6 µM | [3] | [4]

O=C(O)c1ccccc1OP(=O)(O)O
inactive: [1] > 20.6 µM | [2] > 20.6 µM | [3] | [4]

CCCCCC(N)=O
not listed: [1] | [2] | [4]
inactive: all other assays above
